# Among all 220,000 compounds or so, about 2,000 (0.91%) were called active. Roughly 2% stayed inconclusive and do not appear here. No stated cut-off is given here; in the data, inconclusive means inhibition above about 80% without an active follow-up result; inactive means below that; test concentration not stated here. The list is a sample of the results. Results with a measured potency or affinity are listed apart.
# Experiment: M. tuberculosis H37Rv growth inhibitors, H37Rv strain (AID 1626);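 further: bacteria incubated seven days before Alamar blue readout; 0% = bacteria only wells and 100% = bacteria with antibiotic wells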
# Settings: stronger effect = higher value, concentration not given here
row,SMILES,inhibition
1,O=C(C[n+]1ccccc1)Nc1c(Cl)cc(Cl)cc1Cl,-1.93% (inactive)
2,Cn1cnnc1SCC(=O)Nc1nc(-c2ccccc2)cs1,-4.7% (inactive)
3,COc1ccc(NC(=O)CSc2nc3c([nH]c4ccccc43)c(=O)n2C)cc1,7.61% (inactive)
4,Cc1ccc(OCC(=O)c2cc(C)n(CC(F)(F)F)c2C)c([N+](=O)[O-])n1,-2.91% (inactive)
5,N/C(CS(=O)(=O)c1ccccn1)=N\OC(=O)c1ccc(Cl)cc1,-1.94% (inactive)
6,Cn1ncc(N)c1C(=O)Nc1cccc(C(F)(F)F)c1,4.36% (inactive)
7,O=C(c1cccc(Cl)c1)N1CCC(=O)N(C(COCc2ccccc2)Cc2ccccc2)CC1 (stereo not drawn),-0.16% (inactive)
8,CCOC(=O)c1sc2nc3c(SCC(=O)O)cc(C(=O)c4cc(F)ccc4O)cn3c(=O)c2c1C,-5.14% (inactive)
9,Cc1ccc(Oc2nc(C(F)(F)F)nc3ccccc23)cc1,9.79% (inactive)
10,COc1ccc(Oc2nc(-c3ccncc3)nc3ccccc23)cc1,3.37% (inactive)
11,CSc1nc(Oc2ccc(F)cc2)c2ccccc2n1,8.64% (inactive)
12,Cc1cc(Oc2ccc(Cl)cc2)nc(-c2ccccc2O)n1,20.4% (inactive)
13,C/C(=N\Nc1nc(-c2ccccn2)nc2ccccc12)c1ccc(F)cc1,67.4% (inactive)
14,CC(=O)Nc1cccc(Oc2nc(-c3ccccn3)nc3ccccc23)c1,3.26% (inactive)
15,FC(F)(F)c1cc(Oc2ccc(Cl)cc2)nc(-c2ccccn2)n1,11.7% (inactive)
16,CC(=O)Nc1ccc(Oc2nc(-c3ccccn3)nc3ccccc23)cc1,-12.6% (inactive)
17,COc1cc(C(=O)c2nccc3cc(OC)c(OC)cc23)c([N+](=O)[O-])cc1OC,1.27% (inactive)
18,COc1ccc(Nc2nnc(SCC(=O)/C=C3/N(C)c4ccccc4C3(C)C)s2)cc1,10.8% (inactive)
19,CCSc1nnc(-c2ccc(C)cc2)c2ccccc12,18.7% (inactive)
20,Cc1onc(-c2ccccc2)c1C(=O)N/N=C/c1cc(Br)c(Br)o1,-1.13% (inactive)
21,COc1ccc2nc(SCC(=O)NCCc3ccccc3)[nH]c2c1,0.98% (inactive)
22,O=c1[nH]c(SCc2nc3ccccc3n2Cc2ccccc2)nc2ccccc12,5.31% (inactive)
23,Fc1ccc(CSc2nncn2NCc2ccccc2)cc1,-8.84% (inactive)
24,O=C(Nc1cccc(NC(=O)c2cccs2)c1)c1ccc2c(c1)OCCO2,4% (inactive)
25,O=C(NNC1=NCCC1)c1cccc(S(=O)(=O)N2CCCC2)c1,-1.54% (inactive)
26,Cc1cccc(N=Cc2c(O)cc(C)oc2=O)c1,2.51% (inactive)

row,SMILES,inhibition
1,Brc1ccc2ncc(Br)cc2c1,9.05% (inactive)
2,Cc1cc(C)cc(Oc2ccc(N)cc2)c1,-4.94% (inactive)
3,Nc1ccc(Br)cc1C(=O)O,-3.82% (inactive)
4,Nc1ccc(Oc2cccc(Oc3ccc(N)cc3)c2)cc1,0.76% (inactive)
5,CCOC(=O)N1CCN(S(=O)(=O)c2ccc3c(c2)CCN3C(=O)CC)CC1,-14.9% (inactive)
6,CCc1ccccc1NC(=O)c1ccc(Cn2cc([N+](=O)[O-])cn2)cc1,2.06% (inactive)
7,CC(C)Cc1nnc(NS(=O)(=O)Cc2ccccc2)s1,3.7% (inactive)
8,COc1ccc(CN(C)C(=O)CCl)cc1,17.4% (inactive)
9,CN(Cc1ccc(Cl)cc1)C(=O)CCl,63% (inactive)
10,CCOC(=O)c1ccc(-n2c(CN3CCN(CC)CC3)nc3ccc([N+](=O)[O-])cc3c2=O)cc1,64.1% (inactive)
11,CCOC(=O)c1ccc(-n2c(CN3CCOCC3)nc3ccc([N+](=O)[O-])cc3c2=O)cc1,69.4% (inactive)
12,CC(C)Sc1nnc([C@@H](N)Cc2ccccc2)o1,-1.26% (inactive)
13,Cc1ccc(-c2nn(-c3cccc(F)c3)cc2CNCc2cccnc2)o1,12.8% (inactive)
14,Cc1ccc(-c2nn(-c3cccc(F)c3)cc2CNCCc2ccncc2)o1,8.28% (inactive)
15,C=CCNC(=O)c1onc(CSc2cc(C)cc(C)c2)c1C(=O)NCC=C,4.46% (inactive)
16,O=c1c2cn[nH]c2[nH]c(=S)n1-c1cccc2ccccc12,8.18% (inactive)
17,COc1ccccc1OCC#CCN1CCCCCC1,4.4% (inactive)
18,Cc1ccc(NC2=NCC(Cc3ccc(Br)cc3)S2)cc1 (stereo not drawn),44.8% (inactive)
19,COc1ccc(NC2=NCC(C)S2)cc1 (stereo not drawn),5.03% (inactive)
20,CC1=C(C#N)C(NC(=O)C(C)(C)C)(C(F)(F)F)C(=O)N1 (stereo not drawn),-1.62% (inactive)
21,CCOC(=O)CN(Cc1sccc1C)C(=O)Nc1ccc(OCC)cc1,3.69% (inactive)
22,CSc1ccc(/C=C(/Sc2nnc(-c3ccccc3)o2)C(=O)O)cc1,-6.84% (inactive)
23,CCOC(=O)c1cccc(NC(=O)/C=C/c2ccc([N+](=O)[O-])cc2)c1,22.2% (inactive)
24,CCCCCC/C(=N/O)c1ccccn1,-3.95% (inactive)
25,CCCCCC(=O)N/N=C(\C)c1ccccn1,1.4% (inactive)
26,COc1ccc(Cl)cc1-c1n[nH]c(=S)n1C1CCCCC1,0.84% (inactive)

row,SMILES,inhibition
1,CC(=O)c1cccc(CN2CCC(CO)(CCCc3ccccc3)CC2)c1,3.9% (inactive)
2,Cc1ccccc1-c1ncc(CN2CCC(CO)(CCCc3ccccc3)CC2)cn1,69.6% (inactive)
3,N#C/C(=C(/O)c1cccs1)c1nnc2n1CCCCC2,-5.04% (inactive)
4,Cc1ccc(S(=O)(=O)N2CCCC(C(=O)N(Cc3cccs3)C3CC3)C2)cc1 (stereo not drawn),-4.95% (inactive)
5,CSCCC(NC(=O)c1ccc(C(C)(C)C)cc1)C(=O)O (stereo not drawn),0.53% (inactive)
6,O=C(COc1ccc(OCc2ccccc2)cc1)NN=C1CCCC1,7.98% (inactive)
7,Nc1ccc(O)c2c1C(=O)c1ccccc1C2=O,0.25% (inactive)
8,COc1ccc(OC)c2c1C(=O)c1ccccc1C2=O,6.76% (inactive)
9,Clc1cc(Cl)cc(Nc2ncn[nH]2)c1,5.96% (inactive)
10,Clc1ccc(Nc2ncn[nH]2)cc1,77.2% (inactive)
11,CCCOc1ccc2c(C)c(CC(=O)OC)c(=O)oc2c1,-2.3% (inactive)
12,Cc1ccc(SCC(=O)NC(=O)NC(C)C)c(C)c1,11.6% (inactive)
13,O=C(Nc1nnc(C2CC2)s1)c1cc(-c2ccccc2)nn1-c1ccccc1,43.6% (inactive)
14,COc1ccc(NC(=S)N(Cc2ccc(Cl)cc2)Cc2ccc(C(=O)O)cc2)cc1Cl,61% (inactive)
15,COC(=O)c1ccc(OC(=O)c2ccco2)cc1,-4.94% (inactive)
16,CC1CC(C)(C)NCc2ccccc21 (stereo not drawn),-9.91% (inactive)
17,CC1=CC(C)(C)Nc2ccc(OC(=O)c3cccnc3)cc21,-2% (inactive)
18,CC1CC(C)(C)NC(C)c2ccccc21 (stereo not drawn),-2.84% (inactive)
19,CC1=CC(C)(C)Nc2ccc(OC(=O)CN3C(=O)c4ccccc4C3=O)cc21,-11.5% (inactive)
20,O=C(Oc1ccc2ccccc2c1)c1ccco1,53.4% (inactive)
21,NS(=O)(=O)c1ccc(NC(=O)c2c(Cl)cccc2Cl)cc1,2.71% (inactive)
22,O=C1CC(c2cccc(F)c2)c2c(c3ccccc3[nH]c2=O)O1 (stereo not drawn),1.98% (inactive)
23,O=c1c2ccccc2nc(-c2ccccc2)n1-c1ccccc1,2.18% (inactive)
24,Cc1ccccc1-n1c(C)nc2ccccc2c1=O,2.88% (inactive)
25,CC(Nc1ccc(Cl)cc1)c1cc(Cl)ccc1O (stereo not drawn),-8.64% (inactive)
26,Cc1ccc(NC(C)c2cc(Cl)ccc2O)cc1 (stereo not drawn),-1.72% (inactive)

row,SMILES,inhibition
1,CSc1nc(N(C)NC(=O)c2ccccc2)c2ccccc2n1,-4.21% (inactive)
2,CSc1nc(N(C)NC(=O)c2ccc(F)cc2)c2ccccc2n1,-5.17% (inactive)
3,O=C(NCc1ccccc1)[C@]1(C(F)(F)F)C[C@H](CCc2ccccc2)CCCO1,-10.1% (inactive)
4,Nc1nn(-c2cccc(F)n2)cc1-c1ccccc1,-5.22% (inactive)
5,O=C(COc1ccc(Cl)cc1)Nc1ccccc1N1CCOCC1,-1.58% (inactive)
6,CCCCNC(=O)COC(=O)c1ccc(F)cc1Cl,10.1% (inactive)
7,CC(C)NC(=O)COC(=O)c1cc(Br)ccc1Cl,4% (inactive)
8,CCCNC(=O)COC(=O)c1cc(SC)ccc1Cl,7.67% (inactive)
9,CC(C)(C)NC(=O)COC(=O)c1cc(F)c(F)cc1Cl,38.6% (inactive)
10,CNC(=O)COC(=O)c1cc(F)c(F)cc1Cl,4.23% (inactive)
11,CCCCNC(=O)COC(=O)c1ccc(Cl)c(S(N)(=O)=O)c1,-0.33% (inactive)
12,CC(/C=C/c1ccccc1)=N\Nc1nc(-c2ccccc2)cs1,5.57% (inactive)
13,CCCCn1nnc(NC(=O)c2ccc(-c3ccccc3[N+](=O)[O-])o2)n1,9.1% (inactive)
14,CCc1ccc(NS(=O)(=O)c2ccc(OC)c(C)c2)cc1,16.8% (inactive)
15,Cc1nn(C(=O)c2c(-c3ccccc3)noc2C)c(C)c1N=Nc1cc(C(F)(F)F)cc(C(F)(F)F)c1,4.12% (inactive)
16,COC(=O)CNC(=O)C1CCN(c2nc(C)cc(C)n2)CC1,-8.28% (inactive)
17,CCOC(=O)N1c2ccccc2C=CC1OCC (stereo not drawn),-8.15% (inactive)
18,CCOC(=O)CN1C(=O)C(CC)Oc2ccccc21 (stereo not drawn),-1.23% (inactive)
19,O=C(CN1CCN(c2ccccc2Cl)CC1)NC1CCCc2ccccc21 (stereo not drawn),14.2% (inactive)
20,CCCC1(CCC)C(=O)NC(=NCc2ccccc2)NC1=O,-6.66% (inactive)
21,CCCCOc1cccc(-c2nnc(N)s2)c1,37.6% (inactive)
22,CCCCOc1cccc(C(=O)O)c1,-6.88% (inactive)
23,C=CCCCCCCCC(=O)OC,-15.6% (inactive)
24,O=C(CSc1n[nH]c(-c2cccs2)n1)NCc1ccc2c(c1)OCO2,6.67% (inactive)
25,CCOC(=O)Nc1c(C)n(C)n(-c2ccccc2)c1=O,-5.08% (inactive)
